Reference: PubChem BioAssay (NCATS)
Records with an inconclusive call do not appear. Activity calls are given as the source filed them. Unless noted, calls follow the shape of the dose curve; as a rule, active = well fitted curve in the direction sought with a large enough effect; inconclusive = small, poorly fitted or top-dose-only effect, or another doubt; inactive = no such curve, though single readings can be large; an effect the other way counts as inactive or inconclusive.

How the values were obtained:
[1] = biological target: Glucocorticoid receptor (Homo sapiens) (UniProt P04150); test: qHTS assay for small molecule agonists of glucocorticoid receptor signaling (AID 588532; active = well fitted curve in the direction sought with a large enough effect in the signal ratio, with a control signal flat; the % refers to the signal ratio;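 also: 100% = dexamethasone at 0.1 µM and 0% = DMSO only wells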); settings: HeLa MMTV-bla, beta-lactamase ratio, agonist, 18 h; activation: stronger effect = higher value, percent of dexamethasone control, DMSO zero
In short: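 Agonist-mode qHTS: GRE-driven beta-lactamase in HeLa cells exposed 18 h to titrated compounds (up to 92 uM), then CCF4 ratio read after 2 h at RT; Hill-fitted EC50, efficacy relative to 0.1 uM dexamethasone.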

[2] = biological target: Glucocorticoid receptor (Homo sapiens) (UniProt P04150); test: qHTS assay for small molecule antagonists of glucocorticoid receptor signaling (AID 588533; active = well fitted inhibition curve with a large enough effect in the signal ratio, with a control signal flat, not every such curve was filed as active; the % refers to the signal ratio;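 also: cells stimulated with 2 nM dexamethasone as agonist; % is scaled to controls: 0 for no effect and ±100 for the full control effect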)
In short: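 Antagonist-mode qHTS: compound titrations added to GRE-bla HeLa cells, then dexamethasone 2 nM final; 18 h, 37 C. CCF4 FRET fluorescence normalized to dexamethasone and DMSO; IC50 from Hill fit.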

[3] = qHTS assay for small molecule antagonists of peroxisome proliferator-activated receptor delta signaling (AID 588535; active = well fitted inhibition curve with a large enough effect in the signal ratio, with a control signal flat, not every such curve was filed as active; the % refers to the signal ratio;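 as to max response: cells co-treated with a PPAR-delta agonist as stimulator during compound exposure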); settings: HEK293T PPARd-UAS-bla, beta-lactamase FRET ratio, 18 h; 460 nm channel
In short: (§1)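 Titrations were run on PPAR-delta-UAS-bla HEK293T cells in charcoal/dextran-stripped serum, incubated 18 h at 37 C. CCF4 fluorescence (460/530 nm) after 2 h RT; Hill equation yields IC50 and maximal response.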

[4] = biological target: Peroxisome proliferator-activated receptor delta (Homo sapiens) (UniProt Q03181); test: as above
In short: as §1

[5] = biological target: Peroxisome proliferator-activated receptor gamma (Homo sapiens) (UniProt P37231); test: qHTS assay for small molecule agonists of peroxisome proliferator-activated receptor gamma signaling (AID 588536; active = well fitted curve in the direction sought with a large enough effect in the signal ratio, with a control signal flat, not every such curve was filed as active; the % refers to the signal ratio;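 also: 0% = DMSO basal wells and 100% = rosiglitazone at 2 µM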)
In short: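 This is an agonist-mode beta-lactamase reporter assay in HEK293 PPAR-gamma-UAS-bla cells with 1% charcoal/dextran FBS. Compound titrations ran 16 h at 37 C before CCF4 detection. EC50 and efficacy are Hill fits scaled to 2 uM rosiglitazone (100%) and DMSO basal.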

[6] = biological target: Thyroid hormone receptor beta (Homo sapiens) (UniProt P10828); test: qHTS assay for small molecule agonists of thyroid hormone receptor beta signaling (AID 588545; calls by dose curve;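 also: 0% = DMSO only and 100% = 10 nM T3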)
In short: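 Stimulation of a TR-driven beta-lactamase reporter was quantified in GripTite HEK 293 cells. Compound series ran for 18 hrs; curves were normalized to T3 and DMSO controls and fitted to yield EC50.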

[7] = biological target: Thyroid hormone receptor beta (Homo sapiens) (UniProt P10828); test: qHTS assay for small molecule antagonists of thyroid hormone receptor beta signaling (AID 588547; active = well fitted inhibition curve with a large enough effect in the signal ratio, with a control signal flat, not every such curve was filed as active; the % refers to the signal ratio;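 also: cells stimulated with 0.4 nM T3 agonist during compound exposure; series mostly up to about 77 µM; % is scaled to controls: 0 for no effect and ±100 for the full control effect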); settings: TR-UAS-bla HEK293, beta-lactamase ratio, antagonist mode, 18 h
In short: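 Inhibition of T3-driven (0.4nM final) beta-lactamase reporter activity was measured over 0.59 nM to 92 uM compound after 18 h at 37 C. The cells were GripTite HEK293 TR-UAS-bla in charcoal/dextran-stripped serum, with CCF4 ratio read-out and IC50 from Hill fits.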

[8] = qHTS assay for small molecule activators of the p53 signaling pathway (AID 651743; active = well fitted activation curve with a large enough effect in the signal ratio, not every such curve was filed as active; the % refers to the signal ratio; also: series mostly up to about 92 µM; % of control where 0% means no effect); settings: HCT-116 p53RE-bla, beta-lactamase FRET ratio, 16 h; activation: stronger effect = higher value
In short: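 After 16 hours compound treatment at 37 C, HCT-116 cells stably expressing p53RE-driven beta-lactamase were loaded with LiveBLAzer B/G FRET substrate for 2 hours at room temperature. Fluorescence intensity served as the p53 activation read-out.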

[9] = qHTS assay for small molecule activators of the nuclear factor-kappa B (NF-kB) signaling pathway (AID 651749; active = well fitted activation curve with a large enough effect in the signal ratio; the % refers to the signal ratio; also: series mostly up to about 77 µM; % of control where 0% means no effect); settings: NF-kB-bla ME-180 cells, beta-lactamase FRET ratio, 16 h; activation: stronger effect = higher value
In short: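 Activation measured after 16 hr compound treatment at 37C, 5% CO2, of 2,000 ME-180 cells/well stably expressing an NF-kB response element–driven beta-lactamase reporter, via FRET-disruption fluorescence.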

[10] = qHTS assay for environmental chemicals that activate the Aryl hydrocarbon Receptor (AhR) signaling pathway (AID 651777); settings: 1A2-DRE human hepatoma cells, luciferase, 24 h; activation: stronger effect = higher value; also: % of control where 0% means no effect; nearly all actives have a fitted effect of over 15% in size
In short: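 AhR activation is scored as a rise in luciferase from a stable DRE–CYP1A2 promoter construct in human hepatoma cells. Treatment lasts 24 hr at 37 C; detection uses One-Glo after 30 min at room temperature.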

[11] = biological target: Peroxisome proliferator-activated receptor alpha (Homo sapiens) (UniProt Q07869); test: qHTS assay for small molecule agonists of the peroxisome proliferator-activated receptor alpha (PPARalpha) signaling pathway (AID 651778); settings: PathHunter PPARalpha complementation, chemiluminescence, 6 h; max response: stronger effect = higher value; also: potency is read from the fitted curve at half-maximal effect; as to max response: % of control where 0% means no effect
In short: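 Chemiluminescence from complemented enzyme reported PPARalpha activation in cells after 6 hr of compound treatment at 37 C. The detection reagent was incubated for 60 min at room temperature, and compounds were scored as agonists.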

[12] = qHTS assay for small molecule agonists of the antioxidant response element (ARE) signaling pathway measured by Nrf2-dependant transcriptional activity (AID 720636; active = well fitted curve in the direction sought with a large enough effect in the repeat runs; an effect the other way counts as inactive or inconclusive;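 also: HepG2 cells with an ARE-driven luciferase reporter; % of control where 0% means no effect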)
In short: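 First, ARE-luc HepG2 cells attached for 6 hr at 37 C in 1% dialyzed FBS medium. Next, compound or DMSO was added and incubated 16 hr. Finally, ONE-Glo reagent was added and luminescence measured after 30 min.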

[13] = qHTS assay for small molecule agonists of the antioxidant response element (ARE) signaling pathway measured by Nrf2-dependant transcriptional activity - cell viability counter screen (AID 720653; active = well fitted curve in the direction sought with a large enough effect in the repeat runs; an effect the other way counts as inactive or inconclusive; also: % is scaled to controls: 0 for no effect and ±100 for the full control effect); settings: ARE-bla HepG2 viability, CellTiter-Glo ATP luminescence, 16 h; max response: stronger effect = lower value
In short: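 Cytotoxicity counter screen: intracellular ATP quantified by CellTiter-Glo luminescence in the same ARE-bla HepG2 plates, after 16 h compound exposure and a 2 h beta-lactamase substrate step.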

[14] = qHTS assay for cell viability of HEK293 cells (AID 743288); settings: ATP luminescence (CellTiter-Glo), 18 h; max response: stronger effect = lower value; also: % is scaled to controls: 0 for no effect and ±100 for the full control effect; nearly all actives have a fitted effect of over 50% in size
In short: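 ATP luminescence (CellTiter-Glo) reports metabolically competent cell number after parental HEK293 cells, 2,000/well, were treated with DMSO-dissolved compounds for 18 h at 37 C; reagent incubation 30 min, room temperature.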

[15] = qHTS assay for cell viability of the p53RE-bla HCT-116 cell line (AID 743292); also: % is scaled to controls: 0 for no effect and ±100 for the full control effect; nearly all actives have a fitted effect of over 55% in size
In short: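 Quantitative high-throughput format: compounds in DMSO were pinned onto p53RE-bla HCT-116 cells (4,000/well) and incubated 16 h at 37 C. Total intracellular ATP, read by CellTiter-Glo luminescence, reflects viable cell number.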

[16] = biological target: Nuclear receptor subfamily 1 group I member 2 (Rattus norvegicus) (UniProt Q9R1A7); test: qHTS assay for small molecule activators of the rat pregnane X receptor (rPXR) signaling pathway (AID 651751; call rule not given here; also: 0% is about no effect); settings: rPXR reporter cells, luciferase (One-Glo), 24 h
[17] = biological target: Peroxisome proliferator-activated receptor delta (Homo sapiens) (UniProt Q03181); test: qHTS assay for small molecule agonists of peroxisome proliferator-activated receptor delta signaling (AID 588534; calls by dose curve;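 also: 0% = DMSO basal wells and 100% = positive control agonist at 10 µM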)
In short: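 Agonist-mode beta-lactamase reporter readout (CCF4 dye, 2 h at RT) after 18 h at 37 °C exposure to a titration; Hill-equation fitting gave EC50 and maximal response.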

[18] = biological target: Peroxisome proliferator-activated receptor gamma (Homo sapiens) (UniProt P37231); test: qHTS assay for small molecule antagonists of peroxisome proliferator-activated receptor gamma signaling (AID 588537; active = well fitted inhibition curve with a large enough effect in the signal ratio, with a control signal flat, not every such curve was filed as active; the % refers to the signal ratio;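 also: reporter cells co-stimulated with 50 nM rosiglitazone agonist during compound treatment; % of control where 0% means no effect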)
In short: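 Antagonist-mode β-lactamase reporter screen run as a titration series. HEK293 PPARγ-UAS-bla cells are stimulated with rosiglitazone (50 nM final) for 16 h, then CCF4 is read at 460/530 nm. Data are scaled between DMSO and rosiglitazone and fitted to the Hill equation.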

[19] = biological target: Vitamin D3 receptor (Homo sapiens) (UniProt P11473); test: qHTS assay for small molecule antagonists of vitamin D receptor signaling (AID 588541; calls by dose curve;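 also: receptor activated by calcitriol during compound treatment; series mostly up to about 77 µM; % is scaled to controls: 0 for no effect and ±100 for the full control effect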)
In short: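 Antagonist-mode beta-lactamase reporter assay: HEK293T VDR-UAS-bla cells were exposed to titrated compound alongside 1-alpha,25-dihydroxyvitamin D3 at 3 nM final for 16 h. Values were normalized to the 50 nM agonist control and DMSO basal, with IC50 and efficacy from Hill equation fits.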

[20] = biological target: Vitamin D3 receptor (Homo sapiens) (UniProt P11473); test: qHTS assay for small molecule agonists of vitamin D receptor signaling (AID 588543; calls by dose curve;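 also: 0% = DMSO basal and 100% = reference agonist control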)
In short: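 β-lactamase reporter, VDR-UAS-bla HEK293T, agonist mode. Cells plated 5 h at 37 °C, compound titration 16 h at 37 °C, CCF4 dye 2 h RT, ratio 460/530 nm. Hill fit → EC50, efficacy vs 50 nM 1α,25-(OH)2D3.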

[21] = qHTS assay for small molecule agonists of retinoid X receptor alpha signaling (AID 588544; calls by dose curve;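 as to activation: 0% = DMSO basal wells and 100% = reference agonist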); settings: HEK293T RXRa-UAS-bla, beta-lactamase reporter, 18 h; 530 nm emission
[22] = biological target: Retinoic acid receptor RXR-alpha (Homo sapiens) (UniProt P19793); test: as above
[23] = qHTS assay for small molecule antagonists of retinoid X receptor alpha signaling (AID 588546; active = well fitted inhibition curve with a large enough effect in the signal ratio, with a control signal flat, not every such curve was filed as active; the % refers to the signal ratio); settings: HEK293T RXRa-UAS-bla, beta-lactamase ratio, antagonist mode; measured here: W530 green channel, cytotoxicity proxy
In short: (§2)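 Beta-lactamase reporter inhibition, read as CCF4 fluorescence ratio (ex 405, em 460/530 nm) after 2 h at RT. HEK293T UAS-bla cells, 2500/well, were stimulated with 9-cis-RA at 500 or 100 nM final alongside test compound for 18 h at 37 C.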

[24] = qHTS assay for small molecule agonists of the antioxidant response element (ARE) signaling pathway (AID 651741; active = well fitted activation curve with a large enough effect in the signal ratio; the % refers to the signal ratio; also: % of control where 0% means no effect)
In short: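 Beta-lactamase reporter under ARE control in HepG2 cells, 2,000 per well, was induced by 16 h compound treatment at 37 C. Read-out was fluorescence from LiveBLAzer B/G FRET substrate after 2 h at room temperature.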

[25] = qHTS assay for small molecule activators of the human pregnane X receptor (PXR) signaling pathway (AID 720659; call rule not given here; also: 0% is about no effect)
[26] = biological target: Retinoic acid receptor RXR-alpha (Homo sapiens) (UniProt P19793); test: qHTS assay for small molecule antagonists of retinoid X receptor alpha signaling (AID 588546); settings: HEK293T RXRa-UAS-bla, beta-lactamase ratio, antagonist mode
In short: as §2

Chain of Peroxisome proliferator-activated receptor gamma (Homo sapiens) (P37231 whole entry, looked up): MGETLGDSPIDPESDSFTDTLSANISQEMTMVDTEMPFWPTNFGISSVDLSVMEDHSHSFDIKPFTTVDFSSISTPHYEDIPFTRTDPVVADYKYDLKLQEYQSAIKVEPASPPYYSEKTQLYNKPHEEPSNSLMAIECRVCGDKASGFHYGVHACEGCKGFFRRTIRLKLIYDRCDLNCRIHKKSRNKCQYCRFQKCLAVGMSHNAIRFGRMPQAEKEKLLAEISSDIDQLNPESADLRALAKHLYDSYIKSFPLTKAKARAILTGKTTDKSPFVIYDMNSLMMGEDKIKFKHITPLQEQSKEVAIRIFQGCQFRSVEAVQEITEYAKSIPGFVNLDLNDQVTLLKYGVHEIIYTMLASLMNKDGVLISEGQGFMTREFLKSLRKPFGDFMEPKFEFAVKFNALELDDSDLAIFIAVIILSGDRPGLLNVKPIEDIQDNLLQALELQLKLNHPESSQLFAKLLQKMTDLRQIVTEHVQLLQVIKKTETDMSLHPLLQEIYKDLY
Chain of Peroxisome proliferator-activated receptor delta (Homo sapiens) (Q03181 whole entry, looked up): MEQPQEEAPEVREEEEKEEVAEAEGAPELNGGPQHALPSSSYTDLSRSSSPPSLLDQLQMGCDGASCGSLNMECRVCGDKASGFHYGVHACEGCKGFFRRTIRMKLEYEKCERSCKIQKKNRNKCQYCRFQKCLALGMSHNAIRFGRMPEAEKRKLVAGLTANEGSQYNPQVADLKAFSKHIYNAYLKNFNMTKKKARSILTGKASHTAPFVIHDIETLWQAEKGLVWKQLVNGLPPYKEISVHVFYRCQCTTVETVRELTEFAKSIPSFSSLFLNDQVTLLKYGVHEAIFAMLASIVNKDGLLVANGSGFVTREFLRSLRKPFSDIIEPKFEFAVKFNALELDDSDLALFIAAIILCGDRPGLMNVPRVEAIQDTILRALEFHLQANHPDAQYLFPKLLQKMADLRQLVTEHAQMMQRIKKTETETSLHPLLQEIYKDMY
Chain of Peroxisome proliferator-activated receptor alpha (Homo sapiens) (Q07869 whole entry, looked up): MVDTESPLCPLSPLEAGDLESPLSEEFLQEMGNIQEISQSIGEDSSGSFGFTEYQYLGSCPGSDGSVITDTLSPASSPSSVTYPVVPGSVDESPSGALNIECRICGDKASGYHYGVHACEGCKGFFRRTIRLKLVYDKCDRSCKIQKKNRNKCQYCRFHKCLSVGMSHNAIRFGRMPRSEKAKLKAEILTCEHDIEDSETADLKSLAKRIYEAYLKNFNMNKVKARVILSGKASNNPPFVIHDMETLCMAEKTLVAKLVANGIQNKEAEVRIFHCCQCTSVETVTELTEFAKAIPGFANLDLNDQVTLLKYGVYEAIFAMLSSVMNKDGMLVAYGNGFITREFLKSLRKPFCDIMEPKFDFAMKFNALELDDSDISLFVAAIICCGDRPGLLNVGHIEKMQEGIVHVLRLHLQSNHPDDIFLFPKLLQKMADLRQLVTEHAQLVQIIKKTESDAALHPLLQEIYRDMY
Chain of Thyroid hormone receptor beta (Homo sapiens) (P10828 whole entry, looked up): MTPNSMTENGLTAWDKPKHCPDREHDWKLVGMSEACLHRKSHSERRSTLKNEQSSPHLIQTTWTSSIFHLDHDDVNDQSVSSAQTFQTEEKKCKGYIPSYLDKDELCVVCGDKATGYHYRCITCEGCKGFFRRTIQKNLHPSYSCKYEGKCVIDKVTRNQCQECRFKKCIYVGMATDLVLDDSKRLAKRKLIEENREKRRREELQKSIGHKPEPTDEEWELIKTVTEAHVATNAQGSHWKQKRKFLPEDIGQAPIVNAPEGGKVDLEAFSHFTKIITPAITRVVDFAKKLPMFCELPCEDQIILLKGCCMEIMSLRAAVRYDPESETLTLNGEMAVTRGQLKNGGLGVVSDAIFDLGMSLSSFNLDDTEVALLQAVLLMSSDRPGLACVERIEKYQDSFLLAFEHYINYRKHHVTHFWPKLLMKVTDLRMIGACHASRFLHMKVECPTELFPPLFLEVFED
Chain of Vitamin D3 receptor (Homo sapiens) (P11473 whole entry, looked up): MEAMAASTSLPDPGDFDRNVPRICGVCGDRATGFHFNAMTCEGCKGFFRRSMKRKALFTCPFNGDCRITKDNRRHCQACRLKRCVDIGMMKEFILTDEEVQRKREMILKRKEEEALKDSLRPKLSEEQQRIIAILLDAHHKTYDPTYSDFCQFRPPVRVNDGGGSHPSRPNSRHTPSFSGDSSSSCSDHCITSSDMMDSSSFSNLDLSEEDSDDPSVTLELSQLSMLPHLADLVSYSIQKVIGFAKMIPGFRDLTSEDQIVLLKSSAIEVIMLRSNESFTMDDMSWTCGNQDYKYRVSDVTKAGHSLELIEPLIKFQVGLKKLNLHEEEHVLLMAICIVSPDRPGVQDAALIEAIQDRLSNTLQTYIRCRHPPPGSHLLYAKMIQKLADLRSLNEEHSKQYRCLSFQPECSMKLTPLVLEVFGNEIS
Chain of Glucocorticoid receptor (Homo sapiens) (P04150 whole entry, looked up): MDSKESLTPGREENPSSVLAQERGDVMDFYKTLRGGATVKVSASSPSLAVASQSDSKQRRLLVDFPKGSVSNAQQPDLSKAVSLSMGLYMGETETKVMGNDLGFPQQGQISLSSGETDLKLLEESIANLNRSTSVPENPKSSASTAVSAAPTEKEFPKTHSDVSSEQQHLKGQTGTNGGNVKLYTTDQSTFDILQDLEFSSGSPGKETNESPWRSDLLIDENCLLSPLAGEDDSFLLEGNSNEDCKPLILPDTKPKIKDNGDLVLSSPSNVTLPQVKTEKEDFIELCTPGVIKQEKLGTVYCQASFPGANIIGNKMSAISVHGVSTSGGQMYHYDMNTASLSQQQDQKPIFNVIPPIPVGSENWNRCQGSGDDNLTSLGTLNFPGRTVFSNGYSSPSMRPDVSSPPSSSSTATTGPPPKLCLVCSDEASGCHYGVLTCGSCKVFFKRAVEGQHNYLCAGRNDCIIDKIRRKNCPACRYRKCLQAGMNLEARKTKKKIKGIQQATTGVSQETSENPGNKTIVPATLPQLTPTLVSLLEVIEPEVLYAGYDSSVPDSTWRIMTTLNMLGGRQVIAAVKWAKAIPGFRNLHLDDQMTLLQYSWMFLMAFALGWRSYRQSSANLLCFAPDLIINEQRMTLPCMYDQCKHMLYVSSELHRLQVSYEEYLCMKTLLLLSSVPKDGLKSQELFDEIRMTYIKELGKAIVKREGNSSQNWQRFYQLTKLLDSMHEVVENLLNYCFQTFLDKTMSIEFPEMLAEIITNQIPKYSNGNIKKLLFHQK
Chain of Nuclear receptor subfamily 1 group I member 2 (Rattus norvegicus) (Q9R1A7 whole entry, looked up): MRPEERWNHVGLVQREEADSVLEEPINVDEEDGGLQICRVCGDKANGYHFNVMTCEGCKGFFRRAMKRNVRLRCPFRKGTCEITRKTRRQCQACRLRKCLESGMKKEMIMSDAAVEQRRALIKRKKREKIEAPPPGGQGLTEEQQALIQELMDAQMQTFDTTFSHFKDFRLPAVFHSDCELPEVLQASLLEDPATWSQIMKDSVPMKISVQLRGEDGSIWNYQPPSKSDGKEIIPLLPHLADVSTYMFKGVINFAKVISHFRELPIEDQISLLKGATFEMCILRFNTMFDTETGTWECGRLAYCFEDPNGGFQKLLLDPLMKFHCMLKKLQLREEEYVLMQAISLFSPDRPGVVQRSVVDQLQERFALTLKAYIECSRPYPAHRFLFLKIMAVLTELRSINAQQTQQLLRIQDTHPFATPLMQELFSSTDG
Chain of Retinoic acid receptor RXR-alpha (Homo sapiens) (P19793 whole entry, looked up): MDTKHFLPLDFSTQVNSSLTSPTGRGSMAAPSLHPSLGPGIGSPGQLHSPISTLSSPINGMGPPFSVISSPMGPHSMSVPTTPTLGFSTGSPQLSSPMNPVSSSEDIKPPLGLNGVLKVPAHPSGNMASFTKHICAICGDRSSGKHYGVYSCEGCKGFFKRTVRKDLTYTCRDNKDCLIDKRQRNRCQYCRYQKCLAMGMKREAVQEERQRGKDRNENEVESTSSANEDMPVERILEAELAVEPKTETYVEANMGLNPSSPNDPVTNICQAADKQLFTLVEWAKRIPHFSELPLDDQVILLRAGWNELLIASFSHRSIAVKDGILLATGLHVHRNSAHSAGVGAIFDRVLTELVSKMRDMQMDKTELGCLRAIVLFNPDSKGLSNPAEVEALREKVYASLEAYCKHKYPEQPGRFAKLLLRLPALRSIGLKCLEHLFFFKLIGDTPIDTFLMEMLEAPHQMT

CCOC(=O)C(C)OC(=O)c1cc(Oc2ccc(C(F)(F)F)cc2Cl)ccc1[N+](=O)[O-] (stereo not drawn)
active: Potency [11] 35.5 µM
inactive: activation [1] 2.93% | Potency [2] | Potency [4] | Potency [5] | Potency [6] | activity change % (negative = inhibition) [7] 11.5% | activation [8] 0.27% | activation [9] 0.301% | activation [10] 4.56% | Potency [12] | max response [13] -9.47% | max response [14] -22.9% | Potency [15] | max response [16] 4.28%
34.5%: max response [3]

CNC(=O)O/N=C(\C)SC
inactive: Potency [2] | outcome [17] | Potency [4] | Potency [18] | Potency [19] | outcome [20] | Potency [22] | Potency [6] | activity change % (negative = inhibition) [7] -8.81% | Potency [24] | activation [8] -0.165% | activation [9] -0.423% | activation [10] -1.88% | max response [11] -0.714% | Potency [12] | max response [13] -4.43% | max response [14] -6.55% | Potency [15] | max response [16] -0.197%
-3.33%: max response [23]
-25.7%: max response [21]
24.5%: max response [3]

CCOP(=S)(OCC)OC(Cl)C(Cl)(Cl)Cl (stereo not drawn)
inactive: activation [1] 11.6% | Potency [2] | outcome [17] | Potency [18] | Potency [19] | Potency [6] | activity change % (negative = inhibition) [7] 7.52% | activation [8] -0.781% | activation [9] 0.0553% | activation [10] 0.044% | max response [11] -1.33% | Potency [12] | max response [13] -3.95% | max response [14] -12.8% | Potency [15] | max response [16] 0.487% | outcome [25]
-12.5%: max response [23]

C#CC(C)(C)NC(=O)c1cc(Cl)cc(Cl)c1
-11.2%: max response [23]
inactive: activation [1] -9.44% | Potency [2] | Potency [19] | outcome [20] | Potency [22] | Potency [6] | max response [26] -9.81% | activity change % (negative = inhibition) [7] 3.53% | activation [8] -3.76% | activation [9] -1.42% | activation [10] -1.14% | max response [11] 7.64% | Potency [12] | max response [13] 4.89% | max response [14] 5.07%
-7.53%: max response [21]

OC(c1ccc(Cl)cc1)(c1cncnc1)c1ccccc1Cl (stereo not drawn)
8.06%: max response [23]
31.8%: max response [3]
inactive: activation [1] -10.1% | outcome [17] | outcome [20] | Potency [6] | max response [26] -39.6% | activity change % (negative = inhibition) [7] 5.6% | activation [8] -2.63% | activation [10] 2.31% | max response [11] -4.62% | Potency [12] | max response [13] -4.24% | max response [14] -17.1% | Potency [15]
